Bioassay records deposited in PubChem BioAssay by several laboratories.
This is a sample that favours compounds with a hit; in the whole collection about 2.5% have one here.
HSF1 activator – increases HSF-1 driven luciferase reporter signal; NIH3T3-HGL HSF-1 luciferase reporter, MG132, 8 h; 100% = twice DMSO control signal; activation, % at 9 µM; actives 1.7% (n = 300,000);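 active = mean replicate activation of at least 50% with a set share of replicates each reaching 50%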;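 also: 0% = median of the neutral control wells and 100% = twice that signal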
GC-B act – GC-B (human) receptor activation. HEK293-GC-B cells, CNP EC30, cGMP TR-FRET; 0% at EC30 CNP, 100% saturating CNP. activation, % at 10 µM. actives 0.11% (n = 370,000);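 active = activation at 10 µM reaching about 35% in either raw or pattern-adjusted values, limit read from the data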
GC-A act – GC-A (human) enzyme activation. HEK293 GC-A cells, cGMP TR-FRET, EC30 ANP; 0% at EC30 ANP, 100% saturating ANP. activation, % at 10 µM. actives 0.14% (n = 370,000); in the data active = activation above about 40%
HSF1 inhib – HSF1 inhibition. actives 0.77% (n = 300,000). NIH3T3-HGL HSE-luciferase, MG132-induced, luminescence 8 h; stronger effect = lower value. AID 2098. activity change, negative = inhibition, % at 7.5 µM (by protocol);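 active = more than half of replicate wells show activity change below -50%, luminescence cut by over half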;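 also: luciferase reports HSF-1 transcriptional activity via heat shock element; 0% = median of DMSO wells and -100% = zero luminescence signal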
aDG glyco up – increases alpha dystroglycan glycosylation. actives 0.22% (n = 360,000). Pro5-aDG cells, alpha-DG glycosylation AlphaScreen (IIH6); 0% Pro5, 100% B10-LARGE cell signal. activation, % at 10 µM;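 active = activation of at least 8% versus controls, or a plate z-score of at least 8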;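 also: Pro5 are CHO cells carrying HIG-tagged alpha-DG that lacks glycosylation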
Dyrk1A ADPGlo – blocks rat Dyrk1A kinase activity; Q63470; ADP-Glo luminescence, NFATc1 peptide; inhibition, % at 12.5 µM; actives 0.43% (n = 310,000); AID 504441; in the data active = inhibition above about 50%;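 also: plate controls were vehicle with enzyme for no effect and no enzyme for full effect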
Starred values were filed as active, the others as inactive; . = not tested or not shown.

SMILES | HSF1 activator | GC-B act | GC-A act | HSF1 inhib | aDG glyco up | Dyrk1A ADPGlo
CCCN1CCN(CCCNC(=S)Nc2ccc3nc(N4CCN(CC)CC4)cc(C)c3c2)CC1 | 1 | -6 | 3 | 0 | 0 | -9
O=C(Nc1ccncc1)c1ccc(F)cc1 | -3 | 2 | -3 | -5 | 0 | 18
COc1cc(C(=O)N2CCN(C(=O)CC(C)C)CC2)cc(OC)c1OC | -78 | -5 | 1 | -73* | 0 | -2
O=C(O)CSc1nnnn1-c1ccc2c(c1)OCCO2 | 70* | 7 | 0 | 23 | 0 | 8
Cc1ccc(O)c(-c2cc(-c3ccccc3F)[nH]n2)c1 | 157* | -19 | 2 | 135 | 0 | -5
CC(C)(C)S(=O)N1Cc2cc(CO)cc(CCO)c2[C@@H]1CCO (stereo partly specified) | . | 2 | 4 | . | 0 | .
CC(C)C[C@H]1COc2cccc(N(C)CCO)c2S(=O)(=O)N1 | . | 1 | 1 | . | 0 | .
O=C(CCn1c(=O)oc2ccccc21)Nc1nc2ccccc2s1 | 38 | -16 | -1 | 28 | 0 | 2
CC(=O)N1N=C(c2ccco2)CC1c1cccs1 (stereo unspecified) | 15 | 3 | -2 | 13 | 0 | -2
CCn1c(COc2c(C)cccc2C)nnc1SCC(=O)N1CCN(c2ccccc2)CC1 | 0 | -6 | 1 | -7 | 0 | 15
CCOC(=O)c1c(/N=C/C2=C(O)CCCC2=O)sc2c1CCCC2 | -23 | 2 | -2 | -14 | 0 | .
COc1ccc2c(c1)sc1nc(-c3ccccc3)cn12 | -72 | -8 | -5 | -68* | 14* | 19
O=C1c2ccccc2C(=O)N1CCOc1ccccc1 | 125* | -9 | -9 | 80 | 0 | -1
O=C(Nc1ncccc1O)c1ccc(Oc2ccccc2)cc1 | 88* | 1 | 8 | 47 | 0 | -7
O=[N+]([O-])c1c(NCCCO)cc(SCc2ccco2)c2nonc12 | -38 | -2 | 7 | -22 | 0 | 3
Cn1cc(S(=O)(=O)CC(=O)Nc2ccc3c(c2)OCCO3)c2ccccc21 | 1 | 2 | 0 | -8 | 0 | 1
CCn1c(=O)c2c3c(sc2n2cnnc12)CCC3 | -68 | -3 | 11 | -58* | 0 | 0
CCOc1ccc(NC(=O)C2CCCN(c3nn4c(=O)cc(C)nc4s3)C2)cc1 (stereo unspecified) | -69 | -3 | 0 | -62* | 0 | -7
CCCCCN(C(=O)CCC(=O)OCC(=O)c1ccc(CCC)cc1)c1c(N)n(CCCC)c(=O)[nH]c1=O | 9 | -1 | 2 | 3 | 0 | 2
C=CCn1c(CCNC(=O)c2ccc(Cl)c(Cl)c2)nnc1SCCOc1ccc(OC)cc1 | 128* | -14 | -11 | 73 | 0 | -17
COc1ccc(NC(=O)c2cc(-c3cc(F)ccc3OC(C)C)n[nH]2)c(C)c1 | . | 61* | 56* | . | 0 | .
CNC(=S)N/N=C/c1ccccc1Cl | -8 | 3 | 3 | -3 | 0 | 6
CCOc1nc(SC(C(C)=O)C(=O)Nc2ccccc2)nc(N(C)C)n1 (stereo unspecified) | 56* | 3 | 4 | 34 | 0 | -8
COc1ccc(NC2=C(Cl)C(=O)N(CCc3ccccc3)C2=O)c(OC)c1 | 31 | -1 | 3 | 7 | 0 | 1
C/C(NCc1ccccc1)=C(\C#N)C(=O)NCc1ccccc1 | 10 | 4 | 4 | 0 | 2 | -2
SMILES | HSF1 activator | GC-B act | GC-A act | HSF1 inhib | aDG glyco up | Dyrk1A ADPGlo
CCCNC(=O)c1ccc(N2CCC3(CC2)CC(c2cccc(Br)c2)=NO3)c(NC(=O)c2ccc(Br)cc2)c1 | -91 | -4 | 2 | -89* | 0 | 5
O=C(c1cc2c(s1)CCCC2)N1CCN(Cc2ccc3c(c2)OCO3)CC1 | 15 | -3 | 5 | -4 | 0 | -2
O=C(NNC(=S)Nc1ccccc1)c1ccc(O)cc1 | 57* | 0 | -2 | 33 | 0 | 9
COCCCn1c(-c2cccc(Cl)c2)nc2c1c(=O)[nH]c(=O)n2Cc1ccccc1 | 9 | 3 | -5 | 4 | 0 | -9
CCOC(=O)N/C(N)=N/c1nc2ccccc2s1 | 53* | -2 | 19 | 23 | 0 | -1
Nc1ccccc1-c1nc2ccccc2s1 | -79 | -6 | -1 | -71* | 0 | 3
NC(=O)c1c(NC(=O)c2ccccc2)sc2c1CCc1ccccc1-2 | 74* | -6 | 1 | 40 | 0 | -6
CCCCn1nnnc1C(c1ccccc1)N1CCN(C(=O)c2ccco2)CC1 (stereo unspecified) | . | 3 | -3 | . | 0 | .
O=C(c1ccc([N+](=O)[O-])s1)N1CCN(c2cccc(Cl)c2)CC1 | -59 | -4 | -16 | -52* | 4 | -2
COc1ccc(/C=C/C(=O)c2ccc(Cl)s2)cc1O | -25 | -16 | 22 | -5 | 0 | -3
Cc1ccc(Nc2c(-c3ccc(N4CCOCC4)cc3)nc3cnccn23)cc1 | -4 | 3 | 17 | -1 | 0 | 3
C=C(C)Cn1c2ccc(NC(=O)CCc3cccnc3)cc2c(=O)n1C | . | 1 | 3 | . | 0 | .
CC1(C(=O)O)C=CC2(CCCCC2)N1C(=O)c1ccccc1 (stereo unspecified) | -5 | -1 | 1 | 0 | 0 | -4
CC(C)(C)NC(=O)NC(=O)COc1ccccc1C#N | 1 | -1 | -3 | 3 | 3 | -2
COc1ccc(C(=O)CSc2nc3ccccc3n2CC(=O)c2ccccc2)cc1 | -5 | 4 | 3 | -5 | 0 | 6
CCCC(=O)O/N=C(\c1ccccc1)c1ccncc1 | 57* | 5 | 3 | 13 | 0 | 5
COc1ccc(OCCC(=O)Nc2cc(C)on2)cc1 | -9 | -3 | 1 | -8 | 0 | -3
COc1ccc(NS(=O)(=O)c2cc(NC(=O)c3cccc(OCc4c(C)noc4C)c3)ccc2OC)cc1 | 57* | 1 | 0 | 18 | 0 | -5
CCOc1ccc(CNC(=O)CCS(=O)(=O)c2ccc3c(c2)NC(=O)CO3)cc1OC | -2 | 2 | 2 | -4 | 0 | -3
Cc1cc(C)c2c(N)c(C(=O)Nc3cccc(C)c3C)sc2n1 | 52* | -2 | 1 | 13 | 0 | -4
O=C(Nc1c(S(=O)(=O)c2ccc(Cl)cc2)csc1Br)c1ccccc1Cl | 54* | -3 | -1 | 8 | 0 | 0
COc1ccc(C(=O)Nn2c(SCC(=O)NC3CCCC3)nc3ccccc3c2=O)cc1 | -63 | 8 | 2 | -58* | 0 | 5
CC(=O)c1sc(NC(=O)c2ccc(C)c(C)c2)nc1C | 53* | -5 | 2 | 29 | 0 | 3
Cc1nc([N+](=O)[O-])c(Sc2nc3ccccc3[nH]2)n1Cc1ccccc1 | 56* | -2 | -6 | 46 | 0 | -7
CCOC(=O)c1c(C)c(C(=O)NCCc2ccccc2)c(C)n1C | 77* | 1 | -3 | 40 | 0 | 1
O=C(/C=C/c1ccc(Cl)cc1Cl)NC(=S)Nc1ccc(CN2CCOCC2)cc1 | 28 | 8 | 3 | 15 | 0 | 13
